Experimental data from PubChem BioAssay (NCI).
Values joined by “and” are separate entries in the source; they are usually repeats but may differ in a detail not shown here. Equal entries are not always repeated. The panel holds about 83,000 compounds, 20% with a hit somewhere; the sample as a whole holds those more often.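 Testing used 96-well plates and a 48-hour single-concentration exposure. Example: -40 means 40% of the starting cells died.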 Active and inactive are the calls of the source. The calls were made as follows: active = growth percent below 10; inactive = the rest.

Tested on: MDA-MB-468 breast
Test: NCI-60 one-dose screen, 48 h (100 = growth as untreated, 0 = no growth, -100 = all killed)
Conditions: 10 µM unless noted

| SMILES | growth |
| --- | --- |
| Nc1ccc(Nc2nccc(-c3ccc4ccccc4c3)n2)cc1 | -10.6% (active) |
| COc1cccc(-c2nc3sccn3c2-c2cccc(S(C)(=O)=O)c2)c1 | 89.1% (inactive) |
| CC(=O)N(C)C1CCc2c(sc(NC(=O)c3ccc(C(C)(C)C)cc3)c2C(N)=O)C1 (configuration not stated) | 86.6% (inactive) |
| CN[C@@H](CCCNC(N)=NC/C=C(/C)CCC=C(C)C)C(=O)N(C)[C@@H](CCCNC(N)=NCC=C(C)C)C(=O)N[C@H](C)[C@H](OS(=O)(=O)O)c1ccc(OS(=O)(=O)O)c(COS(=O)(=O)O)c1 | 97.3% (inactive) |
| CC(C)Cc1ccc(C(C)C(=O)NCc2ccc(Cn3c(=O)sn(CCCCl)c3=O)cc2)cc1 (configuration not stated) | 80.8% (inactive) and -83.8% (active) |
| O=C1C=CC(O)=CC1=P(c1ccccc1)(c1ccccc1)c1ccccc1 | 92% (inactive) |
| Cc1ccc(CSCc2ccc(C(=O)NC3CC3)o2)cc1 | 49.2% (inactive) |
| Cl[C@@H]1CCO[C@H](c2cc3ccccc3c3ccccc23)C1 | 93.4% (inactive) |
| O=C(Nc1nc(-c2ccc(Cl)cc2)cs1)c1cc(O)c(O)c(O)c1 | 55.8% (inactive) |
| O=C(Nc1ccc(Nc2ncnc3sc4c(c23)CCOC4)cc1)Nc1ccc(Cl)c(C(F)(F)F)c1 | 83.5% (inactive) |
| CCOC(=O)c1sc(NC(=O)COc2ccc(/C=C3\Cc4ccc(Cl)cc4C3=O)cc2)nc1C | 115% (inactive) |
| CCCCC[n+]1ccc(SCC(=O)N(C)c2ccc(Oc3ccccc3)cc2)c2ccccc21 | 38.9% (inactive) |
| Nc1ccc(CC[C@H]2CCC/C=C/[C@@H]3C[C@H](O)C[C@H]3[C@H](O)/C=C/C(=O)O2)cc1 | -27.3% (active) |
| CC(=O)C1CCCCC1 | 102% (inactive) |
| CN(C)c1ccc(C(=C2C=CC(=[N+](C)C)C=C2)c2ccc(N(C)C)cc2)cc1 | -82.4% (active) |
| Cc1ccc(N)c(O)c1 | 78.7% (inactive) |
| C#CC[C@@H]1C[C@]2(C)[C@H]3CC[C@@H]4[C@H]5[C@H](C(=C)C)CC[C@]5(C(=O)O)CC[C@@]4(C)[C@]3(C)CC[C@H]2C(C)(C)[C@H]1O | -2.92% (active) |
| Fc1ccc(C2CC(c3cccc(Nc4ccncc4)c3)=NN2c2cc(Cl)cc(Cl)c2)cc1 (configuration not stated) | 37.6% (inactive) |
| C#CC(C)(O)c1ccc(Cl)cc1 (configuration not stated) | 94.5% (inactive) |
| N#C/C(=C\c1ccc(Br)cc1)n1nnc2c(F)cccc21 | -10.8% (active) |
| Cn1c(=O)c2c(nc(NC3=NS(=O)(=O)c4ccccc43)n2Cc2ccccc2)n(C)c1=O | 103% (inactive) |

| SMILES | growth |
| --- | --- |
| COc1cccc(NC(=O)NCCNc2nccc(-c3c(-c4ccc(F)cc4)nc4sccn34)n2)c1 | 94.3% (inactive) |
| COC(=O)C1(O)NC(=C(C#N)C#N)C(C#N)=C1C(=O)c1ccc(OC)c(OC)c1 (configuration not stated) | 110% (inactive) |
| CCOC(=O)NC(N)=O | 105% (inactive) and 98.7% (inactive) |
| CCC(OC(=O)CC(C)C)c1ccccc1 (configuration not stated) | 99.3% (inactive) |
| OC(c1cc2c(Cl)cc(Cl)cc2c2cc(C(F)(F)F)ccc12)C1CCCCN1 (configuration not stated) | -89.1% (active) |
| O=C1OCC2=C1C(c1ccc3c(c1)OCO3)CC(=O)N2c1cccc(Cl)c1 (configuration not stated) | 88.1% (inactive) |
| CN1C(=O)/C(=C\c2c(Cl)cccc2Cl)c2ccccc21 | 37.7% (inactive) |
| CN1CCN(Cc2ccc(NC(=O)c3cncc(C#Cc4cnc(N)c5cnccc45)c3)cc2C(F)(F)F)CC1 | 6.98% (active) |
| COC(=O)c1c(-c2ccccc2)csc1NC(=O)c1c(-c2ccccc2)noc1C | 63.6% (inactive) |
| NC(=O)c1cc(Cl)ccc1NC(=O)c1ccccc1-c1ccccc1 | 25.4% (inactive) |
| C#CCOc1ccc(/C=N\Nc2nc(-c3ccc(C)cc3)cs2)cc1OC | 70.7% (inactive) |
| Cc1ccc(-c2nc(N3CCCNCC3)c3oc(-c4ccccc4)nc3n2)cc1 | -76.2% (active) |
| Nc1cc(-c2ccc(Cl)cc2)nn1-c1nc2ccccc2nc1Cc1ccccc1 | 75.7% (inactive) |
| Clc1ccc(Nc2nnc(CNc3ccccc3)c3ccccc23)cc1 | -16.4% (active) |
| NNc1c2ccccc2nc2ccccc12 | 16.4% (inactive) |
| Cc1cc2c(c(C)c1Cl)C(=O)/C(=C/c1ccc(O)c(O)c1)O2 | 109% (inactive) |
| COc1ccc(/C=C/C(=O)c2ccc(NC(=O)CN3CCN(c4cc5c(cc4F)c(=O)c(C(=O)O)cn5C4CC4)CC3)cc2)cc1 | 99.1% (inactive) |
| O=C(Cn1nnc([N+](=O)[O-])n1)c1ccccc1 | 99.2% (inactive) |
| O=C1C(=O)N(CCCCn2cc(-c3ccccc3)nn2)c2ccccc21 | 125% (inactive) |
| CCOc1cc(N)ccc1C(=O)NCCCN(CC)CC | 85% (inactive) |
| CC(=Nc1ccccc1)C1=C(O)C(Cc2ccc(O)cc2)NC1=O (configuration not stated) | 17.6% (inactive) |

| SMILES | growth |
| --- | --- |
| O=C(Nc1nc(-c2ccc(Cl)cc2)nc2c1sc(=S)n2-c1ccccc1)C(F)(F)F | 70.1% (inactive) |
| COc1cc(C2C3=C(COC3=O)Nc3cc4c(cc32)OCO4)cc2c1OCO2 (configuration not stated) | -10.3% (active) |
| Cc1c2cc[nH]c(=O)c2c(C)c2c1[nH]c1cc(OCCN3CCN(C)CC3)ccc12 | -12.4% (active) |
| CCOC(=O)c1c(C)nc2ccccc2c1/C=C/c1ccc(OC)cc1 | 20.6% (inactive) |
| CCCN1CCN(c2ccc3nc(-c4ccc5nc(-c6ccc(OCC)cc6)[nH]c5c4)[nH]c3c2)CC1 | -67.6% (active) |
| COc1ccc(C(=O)OC2C(OC3C(O)COC(O[C@H]4C[C@H]5[C@@H]6CC=C7C[C@@H](O)CC[C@]7(C)[C@H]6CC[C@]5(C)[C@H]4[C@H](C)C(=O)CCC(C)C)C3OC(C)=O)OCC(O)C2O)cc1 (some centres not stated) | -34.1% (active) |
| O=C1/C(=C/c2ccc([N+](=O)[O-])s2)Oc2ccccc21 | -34.1% (active) |
| Cc1nccc2c3ccc(OCc4cn(-c5ccc(Br)cc5)nn4)cc3n(CCCc3ccccc3)c12 | 108% (inactive) |
| COc1ccc(C2NC3=C(CCCC3)C(C#N)(C#N)C2(C#N)C#N)cc1 (configuration not stated) | 58% (inactive) |
| C/C(=C\CCc1ccoc1)CC/C=C(\C)CCCN1CCSCC1 | 22.6% (inactive) |
| Cc1[nH]n(C(=O)c2ccncc2)c(=O)c1N=Nc1ccc(S(=O)(=O)Nc2ccncn2)cc1 | 103% (inactive) |
| OCc1cn(-c2ccc(Cl)cc2)nc1-c1ccc(O)cc1 | 107% (inactive) |
| Cc1cc(Nc2nc(-c3ccncc3)nc3ccccc23)n[nH]1 | 84.2% (inactive) |
| COc1ccc(-c2nc3c(c(-c4ccc(Cl)cc4)nn3-c3ccccc3)c(-c3ccc(O)cc3)c2C#N)cc1 | 54.8% (inactive) |
| COc1cc2cc(Oc3ccc(NC(=O)Nc4ccc(Cl)c(Cl)c4)cc3)c(C)nc2cc1OCCN1CCOCC1 | 33.9% (inactive) |
| Nc1nc2c(c3ncccc13)C(c1cccc(Br)c1)Cc1ncccc1-2 (configuration not stated) | 13.7% (inactive) |
| CCN(CCCNc1cc2c(c(N)c1S(=O)(=O)O)C(=O)c1ccccc1C2=O)c1ccccc1 | 89% (inactive) |
| O=C(Nc1ccc(OCc2nnc(-c3ccccc3)o2)c(F)c1)Nc1ccc(Cl)c(C(F)(F)F)c1 | 1.01% (active) |
| O=C1NC(=O)C(=Cc2cn(Cc3ccccn3)c3ccccc23)C(=O)N1 | -51.2% (active) |
| C=C(CO)[C@@H]1CC[C@]2(COC3CCCCO3)CC[C@]3(C)[C@H](CC[C@@H]4[C@@]5(C)C=C(C=O)C(=O)C(C)(C)[C@@H]5CC[C@]43C)[C@@H]12 (some centres not stated) | -75.4% (active) |
| N#CCCCCCCCCCCC#N | 112% (inactive) |

| SMILES | growth |
| --- | --- |
| CN(C)S(=O)(=O)c1ccc(-c2nc(C(Cl)Cl)nc3cc(-c4ccc(F)cc4)nn23)cc1 | -46.2% (active) |
| O=C(/C=C/C12c3ccccc3C(c3ccccc31)C1C(=O)N(c3ccccc3)C(=O)C12)c1ccc(Cl)cc1 (configuration not stated) | 3.08% (active) |
| COc1cc(-c2n[nH]nc2-c2ccccn2)cc(OC)c1OC | 104% (inactive) |
| C=C(C)[C@@H]1CC[C@]2(C(N)=O)CC[C@]3(C)[C@H](CC[C@@H]4[C@@]5(C)C/C(=C/c6ccco6)C(=O)C(C)(C)[C@@H]5CC[C@]43C)[C@@H]12 | 87.6% (inactive) |
| COc1ccc(CCN2CCC(CN(C)Cc3cnn(-c4ccccc4)c3)CC2)cc1 | 19% (inactive) |
| C=C1C(=O)O[C@@H]2/C=C(/C)C3=CC(=O)[C@@](C)(C[C@H](OC(=O)/C(C)=C\C)[C@@H]12)O3 | -43.6% (active) |
| CCN(CC)CCCC(C)Nc1cnc(C(=O)Nc2cccc3ccc(OC)nc23)cn1 (configuration not stated) | 79.1% (inactive) |
| Cn1cc(-c2csc(-c3cn(C)c4ccccc34)n2)c2cnccc21 | -27.1% (active) |
| Cc1nc2sc(C(=O)Nc3ccccc3)c(N)c2cc1C(O)c1ccccc1 (configuration not stated) | 3.45% (active) |
| C=C1C(=O)O[C@H]2[C@H]1CC/C(COC(=O)NCCc1cccc(OC)c1)=C\CC[C@@]1(C)O[C@@H]21 | 18.9% (inactive) |
| O=C1Nc2ccccc2/C1=C/C(=O)c1ccc(N2CCCC2)cc1 | 5.3% (active) |
| CC(=O)C(C(C)=O)C(c1ccccc1)C(C(C)=O)C(C)=O | 98.6% (inactive) |
| NCCCN | 107% (inactive) |
| Cc1cc(SCc2ccccc2)nc(N)n1 | 110% (inactive) |
| COc1cc(-c2nn(-c3cccc(NC(=O)Nc4cc(C(F)(F)F)cc(C(F)(F)F)c4)c3)cc2-c2ccncc2)ccc1Cl | -25.4% (active) |
| CN1C(=O)C(C(=O)/C=C/c2ccccc2C(=O)O)C(=O)N(C)C1=O | 102% (inactive) |
| O=c1[nH]c2cc(O)ccc2n2cc3c(F)cccc3c12 | 28.7% (inactive) |
| CN(C)c1ccc2nc3ccc(N)cc3[n+](-c3ccccc3)c2c1 | -28.6% (active) and 20.2% (inactive) |
| CCOC(=O)NCCCC(=O)NCCc1ccccc1 | 105% (inactive) |
